# About 79,000 compounds went through this panel and 15% of them were active in at least one assay; those are over-represented in the sample as a whole. Active and inactive are the calls of the source. Rule as the data show it: active = growth inhibition above about 70%; inactive = the rest. Where a SMILES comes first, the peptide text is derived from it. The star is where a group is joined. Trt = c1ccc(C(c2ccccc2)(c2ccccc2)*)cc1; Cbz = O=C(OCc1ccccc1)*
# Assay: NCI Yeast Anticancer Drug Screen. Data for the mlh1 rad18 strain (AID 175)
# Details: S. cerevisiae mlh1 rad18 strain growth inhibition; at 50.0 µM; active compounds read high
# Procedure, shortened: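 Growth inhibition of the yeast strain was measured after compound exposure and expressed relative to vehicle-treated controls. The strain carries defined defects in DNA damage repair.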
row,SMILES,growth inhibition
1,CC1CCN(CCC(=O)c2cccc(O)c2)CC1,65.8% (inactive)
2,CCC(c1ccc(O)c(C2CCCCC2)c1)C(CC)c1ccc(OC(=O)c2ccccc2)c(C2CCCCC2)c1 (stereo not given),-8.9% (inactive)
3,CC(=O)c1csc2c1C(=O)c1scc(C(C)=O)c1C2=O,87% (active)
4,O=C1C2=Cc3ccccc3CCN2c2ccccc21,83.1% (active)
5,Cc1cc(I)cc(I)c1O,86.3% (active)
6,NCCCSc1ccc(Br)cc1,8.5% (inactive)
7,O=C1OC2(Cc3ccccc31)c1ccccc1-c1ccccc12,27.8% (inactive)
8,Cc1occc1C(=S)Nc1ccc(Cl)c(C(=O)OCC2CC2)c1,16.2% (inactive)
9,c1cc(C2=NCCN2)ccc1Nc1ccc(-c2cc3ccc(C4=NCCN4)cc3[nH]2)cc1,98.5% (active)
10,Cc1ccc(C)c(NC(=O)CC2SC(=Nc3ccccc3Cl)NC2=O)c1 (stereo not given),64.5% (inactive)
11,Cc1ccccc1[P+](C)(c1ccccc1C)c1ccccc1C,71.8% (active)
12,Oc1ccc(CNCc2ccccc2)c2cccnc12,98.2% (active)
13,COC(=O)c1ccc(OC)cc1,16.2% (inactive)
14,OCC(CO)C1c2cccc3ccc4cccc1c4c23,81.4% (active)
15,CCC(CCCN(CC)CCc1ccccc1)OC(=O)c1cc(OC)c(OC)c(OC)c1 (stereo not given),54.5% (inactive)
16,O=[N+]([O-])c1ccc(-[n+]2ccc3ccccc3c2)c([N+](=O)[O-])c1,81.6% (active)
17,CN(C)CCC1(C2=CCCC2)CC/C(=C\c2ccccc2Cl)C1=O (stereo not given),87.8% (active)
18,CCOC(=O)CCC(NC(=O)c1ccc(NC(OC)c2nc3cc(C(F)(F)F)ccc3nc2-c2ccccc2)cc1)C(=O)OCC (stereo not given),91.9% (active)
19,CCCCCCN(CCCCCC)CC(O)c1cc(-c2ccccc2)nc2c(O)cccc12 (stereo not given),33.5% (inactive)
20,O=C1C=CC(=O)N1C1c2ccccc2-c2ccccc21,97.1% (active)
21,CC(=O)c1ccc(OCc2ccccc2)cc1,15.2% (inactive)
22,O=C(Oc1cccc2cccnc12)c1ccccc1,95.2% (active)
23,C=C(Cl)C(=NC(C)(C)C)Nc1ccccc1C,40.1% (inactive)
24,COC(=O)C(CSC(c1ccccc1)(c1ccccc1)c1ccccc1)NC(=O)C(CC(N)=O)NC(=O)OCc1ccccc1 (stereo not drawn) (Cbz-Asn-Cys(Trt)-OMe; configuration not given here),68.9% (inactive)
25,ClCc1nnc2n1-c1ccc(Cl)cc1SC2,24.1% (inactive)

# Reference: PubChem BioAssay (NCI)
